Our source for the residual activity values is ChEMBL document CHEMBL2218924, “A broad activity screen in support of a chemogenomic map for kinase signalling research and drug discovery” (Biochem J, 2013).

One may read the residual activity as the signal under treatment as a percentage of the control signal.

Test [1] deals with Death-associated protein kinase 1 (Homo sapiens) (UniProt P53355). The following applies: at 10 µM.
Test [2] concerns the target Death-associated protein kinase 2 (Homo sapiens) (UniProt Q9UIK4). The following applies: at 1 µM.
Test [3] deals with T1, Serine/threonine-protein kinase DCLK2 (Homo sapiens) (UniProt Q8N568).
T1 sequence (whole entry): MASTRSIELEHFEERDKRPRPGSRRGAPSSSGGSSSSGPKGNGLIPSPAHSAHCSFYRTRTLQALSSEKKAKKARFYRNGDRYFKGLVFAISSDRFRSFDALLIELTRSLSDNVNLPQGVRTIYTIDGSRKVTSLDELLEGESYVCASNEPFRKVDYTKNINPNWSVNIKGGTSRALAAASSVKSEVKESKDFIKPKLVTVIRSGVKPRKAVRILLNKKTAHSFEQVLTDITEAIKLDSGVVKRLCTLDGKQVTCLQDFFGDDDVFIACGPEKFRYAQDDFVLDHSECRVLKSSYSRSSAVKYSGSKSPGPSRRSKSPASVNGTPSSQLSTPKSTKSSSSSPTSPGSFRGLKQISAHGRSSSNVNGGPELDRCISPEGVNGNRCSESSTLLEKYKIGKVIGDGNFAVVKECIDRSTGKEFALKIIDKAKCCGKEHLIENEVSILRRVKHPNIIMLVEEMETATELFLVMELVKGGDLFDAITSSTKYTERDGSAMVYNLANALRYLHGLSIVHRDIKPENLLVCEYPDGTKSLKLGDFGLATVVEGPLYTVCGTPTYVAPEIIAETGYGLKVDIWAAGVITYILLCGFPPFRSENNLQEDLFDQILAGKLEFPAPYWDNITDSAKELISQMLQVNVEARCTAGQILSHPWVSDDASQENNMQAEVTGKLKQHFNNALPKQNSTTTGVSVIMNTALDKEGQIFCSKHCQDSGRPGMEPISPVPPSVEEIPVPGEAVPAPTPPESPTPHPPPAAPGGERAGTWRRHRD
The note with it: at 1 µM.

Test [4] concerns the target T1, Serine/threonine-protein kinase DCLK2 (Homo sapiens). The note with it: at 10 µM.
In test [5] the target is T2, Serine/threonine-protein kinase 17A (Homo sapiens) (UniProt Q9UEE5).
T2 sequence (whole entry): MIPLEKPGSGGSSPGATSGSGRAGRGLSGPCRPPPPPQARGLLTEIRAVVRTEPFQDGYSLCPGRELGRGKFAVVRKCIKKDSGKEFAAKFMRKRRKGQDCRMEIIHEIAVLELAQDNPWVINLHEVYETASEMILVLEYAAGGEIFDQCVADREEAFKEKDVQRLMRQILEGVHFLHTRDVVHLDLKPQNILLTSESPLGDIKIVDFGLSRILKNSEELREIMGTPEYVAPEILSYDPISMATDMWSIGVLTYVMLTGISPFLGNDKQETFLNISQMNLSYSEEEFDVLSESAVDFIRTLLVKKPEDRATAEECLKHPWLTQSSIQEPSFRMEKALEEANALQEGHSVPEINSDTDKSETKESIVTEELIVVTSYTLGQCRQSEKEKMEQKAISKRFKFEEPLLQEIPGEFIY
The note with it: at 10 µM.

In test [6] the target is T3, Dual specificity tyrosine-phosphorylation-regulated kinase 2 (Homo sapiens) (UniProt Q92630).
T3 sequence (whole entry): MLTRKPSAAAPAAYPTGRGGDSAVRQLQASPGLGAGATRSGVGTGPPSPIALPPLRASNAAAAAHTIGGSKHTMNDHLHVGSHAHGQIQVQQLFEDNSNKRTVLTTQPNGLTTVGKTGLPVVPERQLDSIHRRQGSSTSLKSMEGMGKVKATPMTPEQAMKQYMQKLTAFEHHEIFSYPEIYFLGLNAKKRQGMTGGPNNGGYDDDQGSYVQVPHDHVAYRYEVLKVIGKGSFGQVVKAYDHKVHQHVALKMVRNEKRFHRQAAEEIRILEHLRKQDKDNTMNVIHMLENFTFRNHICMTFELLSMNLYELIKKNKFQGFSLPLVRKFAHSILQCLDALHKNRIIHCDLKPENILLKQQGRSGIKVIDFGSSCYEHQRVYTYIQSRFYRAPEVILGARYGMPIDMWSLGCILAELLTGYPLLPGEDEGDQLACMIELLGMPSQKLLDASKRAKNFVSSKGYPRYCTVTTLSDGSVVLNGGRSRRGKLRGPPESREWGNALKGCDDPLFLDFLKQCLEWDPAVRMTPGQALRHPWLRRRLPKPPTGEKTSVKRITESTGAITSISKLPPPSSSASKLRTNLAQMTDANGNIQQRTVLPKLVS
The note with it: at 1 µM.

Test [7] concerns the target T3, Dual specificity tyrosine-phosphorylation-regulated kinase 2 (Homo sapiens). The following applies: at 10 µM.
Test [8] deals with T4, Ephrin type-A receptor 1 (Homo sapiens) (UniProt P21709).
T4 sequence (whole entry): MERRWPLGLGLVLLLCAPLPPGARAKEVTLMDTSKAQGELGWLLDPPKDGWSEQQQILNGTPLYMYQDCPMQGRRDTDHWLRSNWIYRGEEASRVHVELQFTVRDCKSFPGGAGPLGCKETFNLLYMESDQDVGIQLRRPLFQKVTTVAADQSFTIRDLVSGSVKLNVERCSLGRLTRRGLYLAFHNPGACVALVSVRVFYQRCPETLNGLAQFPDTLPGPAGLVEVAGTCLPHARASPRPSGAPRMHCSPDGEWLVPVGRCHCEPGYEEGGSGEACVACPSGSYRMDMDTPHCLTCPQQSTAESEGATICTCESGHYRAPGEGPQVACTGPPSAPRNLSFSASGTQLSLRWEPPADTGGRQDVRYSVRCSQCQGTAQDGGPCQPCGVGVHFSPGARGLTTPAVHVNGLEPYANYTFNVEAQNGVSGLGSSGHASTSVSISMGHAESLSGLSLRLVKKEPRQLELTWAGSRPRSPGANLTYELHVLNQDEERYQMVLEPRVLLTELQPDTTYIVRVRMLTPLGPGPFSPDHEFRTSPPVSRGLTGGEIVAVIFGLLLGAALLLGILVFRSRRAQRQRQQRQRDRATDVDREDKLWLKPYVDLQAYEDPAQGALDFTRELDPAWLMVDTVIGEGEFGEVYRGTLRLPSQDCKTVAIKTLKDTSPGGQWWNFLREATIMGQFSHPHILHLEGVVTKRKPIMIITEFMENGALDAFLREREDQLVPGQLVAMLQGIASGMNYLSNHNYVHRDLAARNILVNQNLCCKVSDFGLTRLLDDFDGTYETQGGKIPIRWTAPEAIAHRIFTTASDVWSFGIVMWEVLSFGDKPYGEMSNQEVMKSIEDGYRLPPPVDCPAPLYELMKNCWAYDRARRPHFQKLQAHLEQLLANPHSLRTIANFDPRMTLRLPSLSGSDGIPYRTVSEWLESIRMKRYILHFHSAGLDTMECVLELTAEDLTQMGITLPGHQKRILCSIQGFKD
The note with it: at 1 µM.

Test [9] addresses T4, Ephrin type-A receptor 1 (Homo sapiens). The following applies: at 10 µM.
The target of test [10] is T5, Ephrin type-A receptor 3 (Homo sapiens) (UniProt P29320).
T5 sequence (whole entry): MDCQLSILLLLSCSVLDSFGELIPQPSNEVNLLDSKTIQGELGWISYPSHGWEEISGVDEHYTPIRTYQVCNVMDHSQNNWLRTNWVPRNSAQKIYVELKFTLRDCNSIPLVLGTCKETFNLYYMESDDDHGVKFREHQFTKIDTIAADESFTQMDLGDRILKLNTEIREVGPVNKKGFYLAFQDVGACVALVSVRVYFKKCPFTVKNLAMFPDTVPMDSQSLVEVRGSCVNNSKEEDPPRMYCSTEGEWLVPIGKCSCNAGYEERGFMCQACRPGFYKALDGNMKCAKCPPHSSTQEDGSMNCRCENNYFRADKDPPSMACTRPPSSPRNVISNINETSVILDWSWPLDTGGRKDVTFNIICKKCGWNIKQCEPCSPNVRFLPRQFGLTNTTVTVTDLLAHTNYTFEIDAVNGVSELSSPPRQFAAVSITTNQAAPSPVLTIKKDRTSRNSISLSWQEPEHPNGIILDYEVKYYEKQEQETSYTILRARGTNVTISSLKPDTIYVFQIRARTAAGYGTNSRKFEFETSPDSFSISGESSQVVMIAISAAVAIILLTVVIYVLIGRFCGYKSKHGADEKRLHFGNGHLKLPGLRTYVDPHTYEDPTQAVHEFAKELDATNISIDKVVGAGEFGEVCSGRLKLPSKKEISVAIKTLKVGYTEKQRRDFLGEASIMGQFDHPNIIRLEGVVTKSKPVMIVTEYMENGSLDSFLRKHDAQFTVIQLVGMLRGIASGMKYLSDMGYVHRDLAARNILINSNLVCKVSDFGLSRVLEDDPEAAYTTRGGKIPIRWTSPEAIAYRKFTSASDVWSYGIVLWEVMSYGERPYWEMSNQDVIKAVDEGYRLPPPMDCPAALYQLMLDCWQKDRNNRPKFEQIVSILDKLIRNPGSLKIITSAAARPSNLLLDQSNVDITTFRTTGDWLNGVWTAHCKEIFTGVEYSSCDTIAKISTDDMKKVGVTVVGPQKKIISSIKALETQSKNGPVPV
The following applies: at 1 µM.

For test [11], the target named is Death-associated protein kinase 2 (Homo sapiens) (UniProt Q9UIK4). The note with it: at 10 µM.
Test [12] addresses T6, Discoidin domain-containing receptor 2 (Homo sapiens) (UniProt Q16832).
T6 sequence (whole entry): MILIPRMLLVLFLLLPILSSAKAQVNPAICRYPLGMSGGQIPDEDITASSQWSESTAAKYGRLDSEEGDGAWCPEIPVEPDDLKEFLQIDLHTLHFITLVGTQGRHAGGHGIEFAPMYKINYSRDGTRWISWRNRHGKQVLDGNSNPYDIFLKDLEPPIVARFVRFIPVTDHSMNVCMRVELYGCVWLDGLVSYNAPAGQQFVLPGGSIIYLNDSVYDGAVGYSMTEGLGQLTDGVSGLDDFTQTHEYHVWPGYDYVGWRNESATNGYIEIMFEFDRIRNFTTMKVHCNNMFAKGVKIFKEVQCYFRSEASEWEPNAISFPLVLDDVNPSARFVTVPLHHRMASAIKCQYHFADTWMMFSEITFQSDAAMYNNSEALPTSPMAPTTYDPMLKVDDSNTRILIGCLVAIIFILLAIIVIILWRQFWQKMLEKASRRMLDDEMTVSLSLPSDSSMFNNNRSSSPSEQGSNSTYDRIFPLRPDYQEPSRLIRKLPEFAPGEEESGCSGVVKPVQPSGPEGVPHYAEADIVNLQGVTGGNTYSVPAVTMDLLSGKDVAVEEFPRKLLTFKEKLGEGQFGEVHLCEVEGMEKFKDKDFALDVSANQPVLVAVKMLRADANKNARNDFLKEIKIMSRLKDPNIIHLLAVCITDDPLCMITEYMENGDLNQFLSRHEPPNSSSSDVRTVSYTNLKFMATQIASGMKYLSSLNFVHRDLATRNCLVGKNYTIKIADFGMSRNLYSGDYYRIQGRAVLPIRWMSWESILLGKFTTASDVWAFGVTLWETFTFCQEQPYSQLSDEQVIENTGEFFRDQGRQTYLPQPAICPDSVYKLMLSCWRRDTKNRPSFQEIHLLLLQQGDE
The following applies: at 10 µM.

In test [13] the target is T7, Myotonin-protein kinase (Homo sapiens) (UniProt Q09013).
T7 sequence (whole entry): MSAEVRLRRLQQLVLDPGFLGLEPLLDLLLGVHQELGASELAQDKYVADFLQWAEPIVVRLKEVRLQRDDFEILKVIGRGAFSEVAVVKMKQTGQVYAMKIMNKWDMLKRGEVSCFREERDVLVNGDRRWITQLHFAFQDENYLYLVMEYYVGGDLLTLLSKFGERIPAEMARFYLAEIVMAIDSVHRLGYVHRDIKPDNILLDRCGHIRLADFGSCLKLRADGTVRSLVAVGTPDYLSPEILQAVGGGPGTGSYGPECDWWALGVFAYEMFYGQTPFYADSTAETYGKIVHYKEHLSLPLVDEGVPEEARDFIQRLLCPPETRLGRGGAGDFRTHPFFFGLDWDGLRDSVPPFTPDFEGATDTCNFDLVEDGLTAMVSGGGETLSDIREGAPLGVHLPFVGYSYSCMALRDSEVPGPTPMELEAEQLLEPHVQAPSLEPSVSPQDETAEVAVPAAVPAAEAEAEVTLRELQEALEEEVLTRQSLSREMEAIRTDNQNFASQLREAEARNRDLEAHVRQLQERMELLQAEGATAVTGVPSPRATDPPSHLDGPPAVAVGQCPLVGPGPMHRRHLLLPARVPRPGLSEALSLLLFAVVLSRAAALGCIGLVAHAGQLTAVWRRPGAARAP
The note with it: at 1 µM.

Test [14] has as its target T7, Myotonin-protein kinase (Homo sapiens). The note with it: at 10 µM.
Test [15] addresses T2, Serine/threonine-protein kinase 17A (Homo sapiens). The following applies: at 1 µM.
The target of test [16] is Ephrin type-A receptor 2 (Homo sapiens) (UniProt P29317). The following applies: at 10 µM.
Sequence of Ephrin type-A receptor 2 (Homo sapiens) (P29317 whole entry): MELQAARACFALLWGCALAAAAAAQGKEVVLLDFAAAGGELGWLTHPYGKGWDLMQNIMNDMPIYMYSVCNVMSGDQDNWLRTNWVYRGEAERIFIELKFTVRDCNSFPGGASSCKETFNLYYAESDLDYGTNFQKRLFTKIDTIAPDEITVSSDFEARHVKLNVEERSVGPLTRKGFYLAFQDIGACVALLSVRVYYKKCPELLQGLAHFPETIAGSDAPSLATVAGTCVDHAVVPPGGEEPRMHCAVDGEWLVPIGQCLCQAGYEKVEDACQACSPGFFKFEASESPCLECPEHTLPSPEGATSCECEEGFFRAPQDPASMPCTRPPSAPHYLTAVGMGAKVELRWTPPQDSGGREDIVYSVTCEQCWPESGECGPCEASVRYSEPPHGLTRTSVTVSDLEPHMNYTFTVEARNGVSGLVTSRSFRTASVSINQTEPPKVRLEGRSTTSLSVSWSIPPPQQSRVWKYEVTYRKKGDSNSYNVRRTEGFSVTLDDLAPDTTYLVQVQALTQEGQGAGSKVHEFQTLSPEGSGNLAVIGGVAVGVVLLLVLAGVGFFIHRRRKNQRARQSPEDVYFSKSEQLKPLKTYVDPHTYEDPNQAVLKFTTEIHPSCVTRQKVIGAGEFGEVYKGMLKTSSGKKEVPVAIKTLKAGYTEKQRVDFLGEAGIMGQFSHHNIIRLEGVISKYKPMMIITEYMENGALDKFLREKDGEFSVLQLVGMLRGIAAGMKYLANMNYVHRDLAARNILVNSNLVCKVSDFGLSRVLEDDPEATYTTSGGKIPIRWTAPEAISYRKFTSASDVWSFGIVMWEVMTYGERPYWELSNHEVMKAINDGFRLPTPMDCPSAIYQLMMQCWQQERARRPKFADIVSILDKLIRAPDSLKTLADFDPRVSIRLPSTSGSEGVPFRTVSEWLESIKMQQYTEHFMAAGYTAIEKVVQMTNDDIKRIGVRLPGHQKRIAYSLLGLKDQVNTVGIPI

Sequence of Death-associated protein kinase 1 (Homo sapiens) (P53355 whole entry, looked up): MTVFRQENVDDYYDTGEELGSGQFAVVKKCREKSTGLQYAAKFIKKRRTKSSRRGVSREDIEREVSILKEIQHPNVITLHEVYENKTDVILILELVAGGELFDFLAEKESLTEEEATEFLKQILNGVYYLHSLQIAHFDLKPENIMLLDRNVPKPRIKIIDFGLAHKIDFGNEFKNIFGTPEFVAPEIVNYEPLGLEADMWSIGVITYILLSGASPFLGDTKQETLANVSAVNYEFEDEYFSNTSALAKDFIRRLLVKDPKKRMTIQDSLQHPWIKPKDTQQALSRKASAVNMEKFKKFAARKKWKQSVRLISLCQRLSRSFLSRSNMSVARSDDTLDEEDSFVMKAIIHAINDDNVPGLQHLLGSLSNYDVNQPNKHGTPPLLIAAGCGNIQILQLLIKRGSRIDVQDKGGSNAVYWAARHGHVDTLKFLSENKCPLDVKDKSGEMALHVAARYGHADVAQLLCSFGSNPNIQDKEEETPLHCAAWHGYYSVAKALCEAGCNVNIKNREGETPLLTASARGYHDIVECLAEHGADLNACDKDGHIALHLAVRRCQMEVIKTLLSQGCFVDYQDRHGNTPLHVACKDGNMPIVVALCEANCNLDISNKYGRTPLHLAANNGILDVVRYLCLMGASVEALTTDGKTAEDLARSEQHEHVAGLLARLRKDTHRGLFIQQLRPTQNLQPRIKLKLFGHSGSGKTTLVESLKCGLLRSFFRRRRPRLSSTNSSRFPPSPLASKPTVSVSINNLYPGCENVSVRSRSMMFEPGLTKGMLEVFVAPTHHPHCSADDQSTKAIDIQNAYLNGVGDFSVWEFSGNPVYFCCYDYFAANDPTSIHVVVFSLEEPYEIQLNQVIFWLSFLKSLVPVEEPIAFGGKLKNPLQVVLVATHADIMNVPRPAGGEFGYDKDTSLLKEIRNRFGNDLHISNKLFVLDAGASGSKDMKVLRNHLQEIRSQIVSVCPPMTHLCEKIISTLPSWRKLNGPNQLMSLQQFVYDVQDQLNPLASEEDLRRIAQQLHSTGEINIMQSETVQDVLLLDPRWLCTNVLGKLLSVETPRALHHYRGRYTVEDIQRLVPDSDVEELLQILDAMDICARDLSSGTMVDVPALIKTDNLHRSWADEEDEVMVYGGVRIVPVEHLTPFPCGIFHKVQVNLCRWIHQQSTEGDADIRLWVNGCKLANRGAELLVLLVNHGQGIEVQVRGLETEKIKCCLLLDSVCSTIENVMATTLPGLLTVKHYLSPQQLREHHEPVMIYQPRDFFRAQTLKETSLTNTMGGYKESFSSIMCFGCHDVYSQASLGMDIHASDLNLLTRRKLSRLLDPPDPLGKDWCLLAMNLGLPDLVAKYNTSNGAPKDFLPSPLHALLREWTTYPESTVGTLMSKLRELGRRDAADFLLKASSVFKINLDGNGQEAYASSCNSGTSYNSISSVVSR
Sequence of Death-associated protein kinase 2 (Homo sapiens) (Q9UIK4 whole entry, looked up, the tested form may be a part): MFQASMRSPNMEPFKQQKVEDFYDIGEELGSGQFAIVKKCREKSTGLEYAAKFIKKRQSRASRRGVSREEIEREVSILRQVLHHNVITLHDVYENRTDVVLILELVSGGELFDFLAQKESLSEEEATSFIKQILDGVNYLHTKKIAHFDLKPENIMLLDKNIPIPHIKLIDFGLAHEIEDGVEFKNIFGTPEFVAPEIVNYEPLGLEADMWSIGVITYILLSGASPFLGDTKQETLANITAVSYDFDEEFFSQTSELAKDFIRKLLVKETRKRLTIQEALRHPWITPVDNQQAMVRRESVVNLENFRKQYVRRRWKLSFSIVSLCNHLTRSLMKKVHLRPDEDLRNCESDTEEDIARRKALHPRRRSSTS

Consider `Nc1ncnc2c1cnn2-c1ccccc1`, for which the residual activity in [1] amounted to 86%; in test [2], 95%; in [3], 71%; in [4] it was 69%; in test [5] it was 68%; in test [6], 85%. For the same molecule, the residual activity in [7] worked out at 44%; in [8], 85%; in [9] it was 88%; in [10] it was 100%.

In the case of `CCN(CC)CCNC(=O)c1c(C)[nH]c(/C=C2\C(=O)Nc3ccc(Cl)cc32)c1C`, the residual activity came out at 31% in test [1]; 63% in test [2]; 16% in test [11]; 68% in [3]; 24% in [4]; 44% in [12]. Further, the residual activity in test [13] was determined as 52%; in [14], 68%; in test [15] it was 3%; in [5] it was 2%; in test [6], 78%; in test [7], 37%. Also, the residual activity in [8] was 82%; in test [9], 37%; in [16] it was 73%.

On to `N#Cc1c(NC(=O)c2cccc3ccccc23)sc2c1CCCC2`, for which the residual activity in test [1] stood at 81%; in test [2] it was 93%; in [4], 77%; in test [13], 100%; in [14], 91%; in test [15] it was 77%. Also, the residual activity in test [5] was 134%.
